“And” between values parts separate entries of the source, which are not always exact repeats. Identical values can stand only once.
Legend:
Assay in all cases: growth inhibition (% activity, log2 RLU normalised to DMSO / staurosporine); higher = more growth inhibition
Details in all cases: 33 µM
DIPGX29 = tested on: DIPGX29 (H3.3 K27M diffuse intrinsic pontine glioma line)
In short: (§1)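 Approved drugs were tested in triplicate at a single final concentration of about 33 μM for 7 days at 37 °C, 5% CO2, on pHGG cell lines and H9-derived neural stem cells. Readout was CellTiter-Glo luminescence, log2-transformed and scaled per plate to % activity between solvent and positive control wells. The median over replicates gives the growth-inhibition value.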

DIPGX37 = tested on: DIPGX37 (H3.3 K27M diffuse intrinsic pontine glioma line)
In short: as §1

DIPGX7 = tested on: DIPGX7 (H3.3 K27M diffuse intrinsic pontine glioma line)
In short: as §1

DIPGX9 = tested on: DIPGX9 (diffuse intrinsic pontine glioma line)
In short: as §1

HGGX39 = tested on: HGGX39 (paediatric high-grade glioma line)
In short: as §1

HGGX6 = tested on: HGGX6 (H3.3 G34R paediatric high-grade glioma line)
In short: as §1

HNSC = tested on: HNSC
In short: as §1

SUDIPGIV = tested on: SUDIPGIV (diffuse intrinsic pontine glioma line)
In short: as §1

SUDIPGVI = tested on: SUDIPGVI (diffuse intrinsic pontine glioma line)
In short: as §1

SUDIPGXIII = tested on: SUDIPGXIII (diffuse intrinsic pontine glioma line)
In short: as §1

| SMILES | growth inhibition (DIPGX29) | growth inhibition (DIPGX37) | growth inhibition (DIPGX7) | growth inhibition (DIPGX9) | growth inhibition (HGGX39) | growth inhibition (HGGX6) | growth inhibition (HNSC) | growth inhibition (SUDIPGIV) | growth inhibition (SUDIPGVI) | growth inhibition (SUDIPGXIII) |
| --- | --- | --- | --- | --- | --- | --- | --- | --- | --- | --- |
| C[C@]12CCC(=O)C=C1CC[C@@H]1[C@@H]2[C@@H](O)C[C@@]2(C)[C@H]1CC[C@]2(O)C(=O)CO | 1.76% | 3.35% | 0.297% | 4.32% | 3.81% | 2.56% | -1.17% | -0.15% | 3.46% | 0.475% |
| OCC(O)CN1CCN(c2ccccc2)CC1 (stereo not given) | -2.77% | -0.131% | -2.09% | -1.86% | -1.17% | -1.7% | -3.11% | -1.45% | -3.65% | -0.744% |
| C=C[C@H]1CN2CC[C@H]1C[C@H]2[C@H](O)c1ccnc2ccc(OC)cc12 | 2.06% | 3.05% | 2.14% | 2.35% | 3.17% | 1.13% | 2.99% | 2.17% | 4.23% | -0.182% |
| O=C(NCCN1CCOCC1)c1ccc(Cl)cc1 | 0.0777% | -0.588% | -0.129% | -0.472% | -0.0669% | -0.698% | -1.63% | -0.786% | -1.17% | 0.934% |
| COc1ccc(/C=C/C(=O)Nc2ccccc2C(=O)O)cc1OC | -0.16% | 2.16% | 1.32% | -0.609% | -0.29% | -0.75% | 3.65% | 0.158% | -5.28% | -1.02% |
| CC[C@@H]([C@H](C)O)n1ncn(-c2ccc(N3CCN(c4ccc(OC[C@@H]5CO[C@@](Cn6cncn6)(c6ccc(F)cc6F)C5)cc4)CC3)cc2)c1=O | -3.19% | -0.0907% | -0.181% | -2.09% | -0.245% | -1.15% | -2.54% | -2.62% | -1.64% | 0.673% |
| C#CC1(O)CCC2C3CCc4cc(OC)ccc4C3CCC21C (stereo not given) | 0.518% | -0.765% | -0.178% | 1.8% | 0.428% | 1.53% | -0.897% | -1.25% | 2.06% | -0.164% |
| CNC(=C[N+](=O)[O-])NCCSCc1ccc(CN(C)C)o1 | 2.69% | 2.65% | 5.27% | 2.2% | 4.25% | 0.922% | 9.82% | 1.43% | 1.91% | -0.737% |
| CCN1CC(CCN2CCOCC2)C(c2ccccc2)(c2ccccc2)C1=O (stereo not given) | 3.26% | 4.12% | 3.42% | 1.56% | 3.54% | 3.39% | 6.96% | 3.42% | 2.27% | -0.683% |
| CC(=O)/N=c1/sc(S(N)(=O)=O)nn1C | 1.46% | 2.45% | 2.3% | 1.1% | 4.29% | 1.67% | 5.67% | 0.751% | 1.6% | -14.4% |
| CC(C(=O)O)c1cccc(Oc2ccccc2)c1 (stereo not given) | 1.86% and -0.732% | 4.27% and 0.295% | 0.905% and -1.45% | 0.241% and -0.0623% | 1.32% and -0.621% | 2.03% and -0.313% | 0.908% and -1.16% | -2.87% and -3.43% | 3.45% and 0.152% | 0.892% and 1.49% |
| CCCC(C(=O)OCCN(CC)CC)(c1ccccc1)c1ccccc1 | 3.18% | 1.54% | 2.35% | 0.685% | 0.885% | 3.92% | 4.69% | 1.52% | 1.12% | 2.55% |
| NC(=O)c1cccnc1 | -0.689% | -1.05% | -0.0852% | 0.951% | 0.786% | 0.835% | 0.303% | -0.404% | -0.906% | 0.194% |
| CN1CC(=O)NC1=N | 1.19% | -0.026% | 4.55% | 2.89% | 6.17% | 2.06% | 10.1% | 2.65% | 3.88% | 1.35% |
| CN1c2cc(O)c(N=NC(N)=O)cc2CC1S(=O)(=O)O (stereo not given) | -0.566% | -0.439% | -0.368% | -0.808% | -0.659% | 0.668% | -5.18% | -0.34% | 0.422% | -12.4% |
| CCN1CCN(C(=O)NC(C(=O)NC2C(=O)N3C(C(=O)O)=C(CSc4nnnn4C)CSC23)c2ccc(O)cc2)C(=O)C1=O (stereo not given) | -4.55% | 0.256% | -3.04% | -2.18% | 0.547% | -2.32% | -1.87% | -3.07% | -2.25% | -0.109% |
| CC(=O)CCCCn1c(=O)c2c(ncn2C)n(C)c1=O | 0.465% | 1.18% | 0.88% | 0.578% | 2.34% | 2% | 1.61% | -0.648% | 2.85% | 0.487% |
| C[C@H](CCC(=O)O)[C@H]1CC[C@H]2[C@@H]3CC[C@@H]4C[C@H](O)CC[C@]4(C)[C@H]3CC[C@]12C | -0.532% | -0.978% | -2.9% | -2.11% | 0.371% | -1.49% | -2.18% | -1.6% | -1.83% | 1.26% |
| NS(=O)(=O)c1cc2c(cc1Cl)NCNS2(=O)=O | -1.36% | -0.293% | -0.977% | 0.545% | 0.937% | -0.432% | -1.69% | -0.42% | 0.531% | 1.25% |
| CCOC(=O)[C@H](CCc1ccccc1)N[C@@H](C)C(=O)N1CCC[C@H]1C(=O)O | 1.73% | -8.18% | 0.205% | 0.307% | 0.569% | -0.623% | 1.11% | -1.94% | -1.02% | -3.41% |

| SMILES | growth inhibition (DIPGX29) | growth inhibition (DIPGX37) | growth inhibition (DIPGX7) | growth inhibition (DIPGX9) | growth inhibition (HGGX39) | growth inhibition (HGGX6) | growth inhibition (HNSC) | growth inhibition (SUDIPGIV) | growth inhibition (SUDIPGVI) | growth inhibition (SUDIPGXIII) |
| --- | --- | --- | --- | --- | --- | --- | --- | --- | --- | --- |
| O=C(O)C1(C(=O)O)CCC1.[NH2-].[NH2-].[Pt+2] | -2.53% | 0.00905% | -1.49% | -0.992% | -2.69% | -4.21% | 4.08% | -3.4% | -3.41% | -0.0982% |
| Clc1ccc(C(Cn2ccnc2)OCc2c(Cl)cccc2Cl)c(Cl)c1 (stereo not given) | 2.72% | 3.03% | 3.97% | 3.76% | 8.33% | 5.87% | 4.09% | 11.2% | 2.55% | 10.5% |
| CC(C)c1nc(N(C)S(C)(=O)=O)nc(-c2ccc(F)cc2)c1C=CC(O)CC(O)CC(=O)O (stereo not given) | 7.07% | -1.35% | 16.7% | 4.14% | 24.4% | 15.9% | 73.3% | 21.5% | -6.26% | 17% |
| CC(C)(Oc1ccc(CCNC(=O)c2ccc(Cl)cc2)cc1)C(=O)O | 1.81% | 2.31% | 1.05% | 0.682% | 1.23% | 1.74% | 1.59% | 0.843% | 2.49% | -16.6% |
| CCC1(c2ccccc2)C(=O)NCNC1=O | -1.25% | 0.454% | 0.246% | -0.432% | 2.69% | -0.575% | 3.35% | -1.41% | 0.425% | 0.0763% |
| C[C@]12C=CC(=O)N[C@@H]1CC[C@@H]1[C@@H]2CC[C@]2(C)[C@@H](C(=O)Nc3cc(C(F)(F)F)ccc3C(F)(F)F)CC[C@@H]12 | -0.354% | -0.558% | -0.437% | 0.309% | 0.618% | 1.03% | -1.51% | -0.237% | -0.00919% | -0.463% |
| CC(=O)SCC(Cc1ccccc1)C(=O)NCC(=O)OCc1ccccc1 (stereo not given) | 1.1% | 2.25% | 1.03% | 1.31% | 1.49% | 1.32% | -1.4% | -1.43% | -1.57% | -0.948% |
| CCN(CC)CCOC(=O)C(c1ccccc1)c1ccccc1 | 3.33% | 2.41% | 3.35% | 1.46% | 2.96% | 2.47% | 6.35% | 0.181% | 3% | -1.28% |
| CC(=O)O[C@H]1C(=O)[C@@]2(C)[C@H]([C@H](OC(=O)c3ccccc3)[C@]3(O)C[C@H](OC(=O)[C@H](O)[C@@H](NC(=O)c4ccccc4)c4ccccc4)C(C)=C1C3(C)C)[C@]1(OC(C)=O)CO[C@@H]1C[C@@H]2O | 9.71% | 8.37% | 6.36% | 22% | 32.7% | 16.2% | 60.4% | 25.9% | 6.74% | 6% |
| O=C(CCCN1CC=C(n2c(=O)[nH]c3ccccc32)CC1)c1ccc(F)cc1 | -2.81% | -3.22% | 1.35% | -2.63% | -0.994% | -4.16% | 3.11% | -2.04% | -2.84% | 0.682% |
| NC(Cc1cc(I)c(Oc2cc(I)c(O)c(I)c2)c(I)c1)C(=O)O (stereo not given) | 0.479% | 2.96% | -0.171% | 1.28% | 2.01% | -2.56% | 27.8% | 10.6% | 7.79% | 4.24% |
| CCN[C@@H]1C[C@H](N)[C@@H](O[C@H]2OC(CN)=CC[C@H]2N)[C@H](O)[C@H]1O[C@H]1OC[C@](C)(O)[C@H](NC)[C@H]1O | 0.443% | 3.8% | 2.72% | 2.1% | 2.39% | -0.182% | 8.55% | 3.28% | 2.97% | 2.03% |
| Clc1ccc(CSC(Cn2ccnc2)c2ccc(Cl)cc2Cl)cc1 (stereo not given) | 3.26% | -0.102% | 3.59% | 1.99% | 11.1% | 8.31% | 9.42% | 16.1% | 3.55% | 10.8% |
| CCOC(=O)C1=C(C)NC(C)=C(C(=O)OCC)C1c1ccccc1/C=C/C(=O)OC(C)(C)C | 5.9% | -3.39% | 7.49% | 4.68% | 24.1% | 2.24% | 46.6% | 12.7% | 1.91% | 7.34% |
| CC(C)(C)C(=O)OCOP(=O)(COCCn1cnc2c(N)ncnc21)OCOC(=O)C(C)(C)C | 7.13% | 8.8% | 8.24% | 19.5% | 11.8% | 7.96% | 47.8% | 13.4% | 2.68% | 3.59% |
| Nc1ccc(S(=O)(=O)Nc2ncccn2)cc1 | 0.254% | 1.69% | 0.776% | -0.452% | 0.395% | 0.228% | 1.26% | -0.517% | 1.02% | -2.51% |
| CN(C)CC/C=C1/c2ccccc2COc2ccc(CC(=O)O)cc21 | 1.93% | 3.18% | 2.2% | 2.77% | 2.27% | 2.49% | -0.124% | -0.355% | 2.4% | 0.825% |
| COc1ccccc1OCC(O)CO (stereo not given) | -3.06% | -1.42% | -2.23% | -0.66% | -1.85% | -0.626% | -6.5% | -1.52% | -1.52% | 1.23% |
| CCCCCCCCCC(=O)N[C@@H](Cc1c[nH]c2ccccc12)C(=O)N[C@@H](CC(N)=O)C(=O)N[C@@H](CC(=O)O)C(=O)N[C@@H]1C(=O)NCC(=O)N[C@@H](CCCN)C(=O)N[C@@H](CC(=O)O)C(=O)N[C@H](C)C(=O)N[C@@H](CC(=O)O)C(=O)NCC(=O)N[C@H](CO)C(=O)N[C@@H]([C@H](C)CC(=O)O)C(=O)N[C@@H](CC(=O)c2ccccc2N)C(=O)O[C@@H]1C | -2.71% | -1.3% | -0.801% | -2.61% | -1.25% | -2.93% | -6.45% | -2.57% | -3.09% | -1.13% |

Source: the supplement of paper PMC8253809
